Assay outcomes deposited in PubChem BioAssay by several laboratories.
Mcl1-Bid inh = Mcl-1/Bid binding inhibitors, primary screen, biochemical, TR-FRET, 1536-well; Induced myeloid leukemia cell differentiation protein Mcl-1 (Homo sapiens), Q07820; TR-FRET Mcl-1/Bid-Dy647 peptide binding; inhibition, % at 21.7 µM; 220,000 compounds, 0.97% hits; AID 1021, 2008;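 active = compounds that cut the binding signal by more than half at the single screening dose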;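 note: His-tagged Mcl-1 with europium anti-His antibody binding Bid BH3 peptide; 0% = Mcl-1 plus peptide wells and 100% = peptide-only wells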
Pf gametocyte = late stage P. falciparum gametocyte viability inhibitors, primary screen, ATP luminescence, HTS; P. falciparum stage V gametocytes, 24 h; inhibition, % at 10.9 µM; 150,000 compounds, 0.065% hits; AID 743093, 2013;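 active = inhibition above the mean plus 3 SD of compounds within the control limits, set per campaign, cut at about 38% in these data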;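 note: 0% = DMSO wells and 100% = medium only without gametocytes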
Mcl1-Noxa inh = Mcl-1/Noxa binding inhibitors, primary screen, biochemical, TR-FRET, 1536-well. Induced myeloid leukemia cell differentiation protein Mcl-1 (Homo sapiens), Q07820. TR-FRET Mcl-1/Noxa peptide binding, 2 h. inhibition, % at 21.7 µM. 220,000 compounds, 1.5% hits;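 active = compounds that cut the protein-peptide binding signal by more than 50% relative to plate controls in a single-dose test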;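 note: His-tagged Mcl-1 with rhodamine Noxa BH3 peptide and terbium anti-His antibody; 0% = Mcl-1 plus Noxa peptide wells and 100% = peptide-only wells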
eIF4E 4G PPI = eIF4E–eIF4G protein interaction inhibitors, primary screen, biochemical, uHTS, TR-FRET, eIF4GI fragment | Eukaryotic translation initiation factor 4E (Mus musculus) + Eukaryotic translation … | TR-FRET eIF4E-eIF4GI(517-606) binding, 2 h | inhibition, % at 21.7 µM | 220,000 compounds, 0.37% hits;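 active = inhibition above about 30%, limit read from the data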;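 note: 0% = full FRET control wells and 100% = background wells lacking eIF4GI fragment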
14-3-3 Bad inh = inhibitors of 14-3-3 zeta/Bad binding, primary screen, biochemical, TR-FRET, bovine 14-3-3 zeta; 14-3-3 protein zeta/delta (Bos taurus), P63103; TR-FRET 14-3-3zeta/Dy647-pBad peptide displacement, 1 h; inhibition, % at 21.7 µM; 220,000 compounds, 0.71% hits; AID 781, 2007;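 active = inhibition above about 70%, limit read from the data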;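 note: 0% = full 14-3-3 plus peptide FRET controls and 100% = background without 14-3-3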
Mcl-1 Bim block = inhibitors of Bim peptide binding to Mcl-1, primary screen, biochemical, bead-based flow cytometry, multiplex | inhibition, % at 10 µM | 190,000 compounds, 0.1% hits | Bim peptide-Mcl-1 binding | Induced myeloid leukemia cell differentiation protein Mcl-1 (Homo sapiens), Q07820; in the data active = inhibition above about 40%;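 note: 0% = no compound tracer wells and 100% = peptide blocker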
Numbers without * were called inactive; x = not tested or not shown; [ ] = dose if it differs, or a comment. Compounds with a hit are over-represented: about 2.7% of the library has one in this group of screens.

SMILES | Mcl1-Bid inh | Pf gametocyte | Mcl1-Noxa inh | eIF4E 4G PPI | 14-3-3 Bad inh | Mcl-1 Bim block
CC12CN3CCN(CC(C3)/C1=N/NC(N)=O)C2 | 19 | 3 | 8 | 0 | -14 | x
O=C(O)c1ccc2c(c1)C1C(Cl)C(Sc3ccccc3[N+](=O)[O-])CC1C(c1cccc([N+](=O)[O-])c1)N2 (stereo not drawn) | -49 | x | 77* | 1 | 9 | 1
CN(C)c1ccc(C=C2C(=O)NC(=S)NC2=O)cc1[N+](=O)[O-] | -11 | -4 | 65* | 7 | 1 | -2
CCCCCCNC(=O)N[C@H](Cc1ccc(O)cc1)C(=O)NCCC[C@H]1CN2C(=NC[C@H]2CCC)N1CC1CCC1 | -45 | x | 18 | 56* | -11 | x
OC1(c2ccccc2)CCNC2CCCCC21 (stereo not drawn) | x | 11 | x | x | x | x
CCC(C)N1C(=O)/C(=C/c2ccc3c(c2)CCN3CCCCl)C(=O)NC1=S (stereo not drawn) | 39 | 13 | 101* | 6 | -4 | -4
O=C(O)c1cccc2c1NC(c1cccc([N+](=O)[O-])c1)C1CC(Sc3ccccc3[N+](=O)[O-])C(Cl)C21 (stereo not drawn) | 43 | x | 98* | 35* | 26 | -2
COc1cc(CN2CCN(C(=O)COc3ccccc3)CC2)cc(OC)c1OC | 32 | 2 | 21 | -12 | 78* | 2
Cc1ccnc(-n2c(C)nc3ccccc3c2=O)c1 | -3 | x | 2 | 0 | 10 | -3
CCC(CC)N1CCN(C(=O)Cc2ccccc2)CC1 | 39 | x | 28 | 3 | 71* | -11
Cc1cccc2c1N(N=O)CCC2 | -15 | -4 | 13 | 0 | -4 | -4
CSc1ncc(/C=C2/C(=O)NC(=O)N(c3ccc(C)cc3)C2=O)cn1 | -51 | -10 | 19 | -1 | -3 | -2
CN[C@H]1C[C@H]2O[C@@](C)([C@H]1OC)n1c3ccccc3c3c4c(c5c6ccccc6n2c5c31)C(=O)NC4 | 12 | x | 62* | -3 | 11 | -3
O=C(Nc1cccc2ccccc12)c1nn(C23CC4CC(CC(C4)C2)C3)cc1Br | -25 | 17 | -17 | 2 | -8 | 0
COC(=O)C1=Nc2ccccc2/C1=C\c1c(O)n(-c2cc(OC)ccc2OC)c(=O)[nH]c1=O | 23 | -16 | 65* | 9 | 40 | 1
CCOc1ccccc1N1C(=O)NC(=O)/C(=C/c2ccc3c4c(cccc24)CC3)C1=O | 31 | x | 49 | 10 | 16 | 0
N#Cc1c(/N=C/C2C(=O)NC(=S)NC2=O)sc2c1CCCC2 | -32 | 3 | 23 | -3 | 53 | -3
CC(C)=CCOc1c2occc2cc2ccc(=O)oc12 | -18 | 15 | -2 | -3 | -3 | -2
CCOc1ccc(N2C(=O)/C(=C\c3cccs3)C(=O)NC2=S)cc1 | 36 | -10 | 67* | 11 | 40 | 2
CC1C(c2cccs2)=[N+]([O-])C(C)(C(=O)c2ccc(F)cc2)N1O (stereo not drawn) | x | -26 | x | x | x | x
Cc1ccc(NP(=O)(c2ccccc2)c2nc3ccccc3s2)cc1 (stereo not drawn) | -19 | -9 | 6 | 11 | -8 | -2
COc1cc(/C=C/c2nc3ccccc3c(=O)n2-c2cccc(O)c2)ccc1O | 63* | 13 | 96* | 10 | 52 | x
CCOc1ccc(-n2c(-c3ccoc3)nc3ccccc3c2=O)cc1 | 96* | 14 | -7 | 5 | 1 | -1
C=C1C2C[C@H](O)C(C)(C)[C@@]2(O)[C@H](O)C[C@]23C[C@@](C)(O)[C@H](CC[C@H]12)[C@H]3OC(C)=O (stereo partly drawn) | -10 | -42 | 4 | 2 | 93*[fluorescence artefact?] | 1
COc1ccc(CN2CCCCC2c2cccnc2)cc1C (stereo not drawn) | -8 | x | 13 | -8 | 55 | 2
SMILES | Mcl1-Bid inh | Pf gametocyte | Mcl1-Noxa inh | eIF4E 4G PPI | 14-3-3 Bad inh | Mcl-1 Bim block
CN1/C(=C\C=C2C(=O)NC(=S)NC2=O)C(C)(C)c2ccccc21 | 82* | -18 | -35 | -1 | -24 | -3
CN(C)CP(=O)(O)CN(C)C=O | -40 | x | -20 | 11 | 91* | 2
Cc1ccccc1-n1c(-c2ccoc2)nc2ccccc2c1=O | -16 | x | -3 | -6 | -6 | 0
O=C1NC(=O)C(=Cc2ccc(-c3cc(Cl)ccc3[N+](=O)[O-])o2)C(=O)N1 | 32 | -7 | 87* | 11 | 79* | -4
COC(=O)C1=C(c2cc3ccccc3o2)C[C@@H]2CC[C@H]1N2C(=O)N1CCC(O)CC1 | x | 11 | x | x | x | x
CN(C)CCCNCC(=O)Nc1ccc(Cl)cc1C(=O)c1ccccc1 | 35 | -4 | 35 | 2 | 30 | -2
COc1ccc(/C=N/N=C(/N)N[N+](=O)[O-])c(OC)c1 | -17 | -13 | 8 | 3 | -10 | -2
CCC(=NC(C)c1ccccc1)c1c(O)[nH]c(=O)[nH]c1=O (stereo not drawn) | 90* | 9 | -9 | -5 | -1 | x
Cn1c(O)c(C(c2ccccn2)c2c(O)n(C)c(=S)[nH]c2=O)c(=O)[nH]c1=S | 4 | x | 4 | -3 | 77* | 2
COc1ccc(CN2CCN(c3ccccc3F)CC2)cc1O | 81* | x | 27 | -1 | 58 | 0
CCN1CCN(Cc2cc(C(C)(C)C)c(O)c(C(C)(C)C)c2)CC1 | 28 | x | -31 | x | x | -2
Cc1cccc(OCC(=O)N2CCN(Cc3ccc4c(c3)OCO4)CC2)c1 | 18 | 12 | 12 | 7 | 27 | 0
O=[N+]([O-])c1ccc(C2[C@H]3C(c4ccccc4)=NC4(CCCCC4)N23)cc1 (stereo partly drawn) | -12 | -9 | 3 | 7 | -8 | -8
CN1CCN(c2cc(N3CCCC3)c([N+](=O)[O-])cc2F)CC1 | -29 | -15 | -6 | 4 | -18 | -2
Cc1ccc(-c2nn(Cc3ccccc3)cc2C=O)cc1 | -10 | -11 | 16 | -6 | -12 | -1
CN(C)c1ccc(C=C2C(=O)NC(=O)NC2=O)cc1[N+](=O)[O-] | -38 | -6 | 1 | -1 | -1 | 9
Cc1cccc(OCC(=O)N2CCN(Cc3ccncc3)CC2)c1 | 60* | x | -48 | 5 | 48 | -4
O=C1NC(=S)N(c2ccccc2F)C(=O)/C1=C\c1cccs1 | 32 | 7 | 86* | 18 | 18 | -4
CCN1CCN(c2cc(N3CCCC3)c(F)cc2[N+](=O)[O-])CC1 | -20 | 8 | 65* | 8 | -5 | -3
CCOC(=O)c1c(/N=C/C2C(=O)NC(=S)NC2=O)sc2c1CCC2 | 35 | x | -21 | 4 | 78* | 0
C=CCn1c(O)c(C(C)=NCC2CCCO2)c(=O)[nH]c1=O (stereo not drawn) | 78* | 8 | 9 | 1 | 3 | x
CCOC(=O)c1cc(C)sc1/N=C/C1C(=O)NC(=S)NC1=O | 22 | -16 | -43 | -2 | 9 | -2
